# In the supplement of paper PMC8975748:
# Counter-ions that a name gives are not always drawn.
# Legend:
# [1] = test system: Saccharomyces cerevisiae BY4741 SeMeCo community; experiment: z-score of prototroph abundance vs DMSO median; higher = larger share of this subpopulation than in DMSO controls; conditions: 10 µM; 24 h; SM minimal medium; subpopulation (auxotrophy): Prototroph
# Summary of the method: (§1)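 Four plasmids, each restoring a single auxotrophy and encoding a distinct fluorescent protein, were carried by a Saccharomyces cerevisiae BY4741 community. After overnight growth to OD600 1.0 and dilution to 0.3, 70 µl per well was grown for 24 h in minimal SM medium on 384-well plates acoustically predosed with library drugs at 10 µM final. Following paraformaldehyde fixation, automated confocal microscopy was used, with single-auxotroph fluorescent strains defining thresholds and autofluorescence correction. Subpopulation abundance was then scored as a z-score against the vehicle-well median.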
# [2] = test system: Saccharomyces cerevisiae BY4741 SeMeCo community; experiment: z-score of subpopulation abundance vs DMSO median, subpopulation auxotrophic for M; higher = larger share of this subpopulation than in DMSO controls; conditions: 10 µM; 24 h; SM minimal medium; subpopulation (auxotrophy): M
# Summary of the method: as §1
# [3] = test system: Saccharomyces cerevisiae BY4741 SeMeCo community; experiment: z-score of subpopulation abundance vs DMSO median, subpopulation auxotrophic for L; higher = larger share of this subpopulation than in DMSO controls; conditions: 10 µM; 24 h; SM minimal medium; subpopulation (auxotrophy): L
# Summary of the method: as §1
# [4] = test system: Saccharomyces cerevisiae BY4741 SeMeCo community; experiment: z-score of subpopulation abundance vs DMSO median, subpopulation auxotrophic for U; higher = larger share of this subpopulation than in DMSO controls; conditions: 10 µM; 24 h; SM minimal medium; subpopulation (auxotrophy): U
# Summary of the method: as §1
# [5] = test system: Saccharomyces cerevisiae BY4741 SeMeCo community; experiment: z-score of subpopulation abundance vs DMSO median, subpopulation auxotrophic for H; higher = larger share of this subpopulation than in DMSO controls; conditions: 10 µM; 24 h; SM minimal medium; subpopulation (auxotrophy): H
# Summary of the method: as §1
# [6] = test system: Saccharomyces cerevisiae BY4741 SeMeCo community; experiment: z-score of subpopulation abundance vs DMSO median, subpopulation auxotrophic for LU; higher = larger share of this subpopulation than in DMSO controls; conditions: 10 µM; 24 h; SM minimal medium; subpopulation (auxotrophy): LU
# Summary of the method: as §1
# [7] = test system: Saccharomyces cerevisiae BY4741 SeMeCo community; experiment: z-score of subpopulation abundance vs DMSO median, subpopulation auxotrophic for LM; higher = larger share of this subpopulation than in DMSO controls; conditions: 10 µM; 24 h; SM minimal medium; subpopulation (auxotrophy): LM
# Summary of the method: as §1
# [8] = test system: Saccharomyces cerevisiae BY4741 SeMeCo community; experiment: z-score of subpopulation abundance vs DMSO median, subpopulation auxotrophic for HM; higher = larger share of this subpopulation than in DMSO controls; conditions: 10 µM; 24 h; SM minimal medium; subpopulation (auxotrophy): HM
# Summary of the method: as §1
# [9] = test system: Saccharomyces cerevisiae BY4741 SeMeCo community; experiment: z-score of subpopulation abundance vs DMSO median, subpopulation auxotrophic for HU; higher = larger share of this subpopulation than in DMSO controls; conditions: 10 µM; 24 h; SM minimal medium; subpopulation (auxotrophy): HU
# Summary of the method: as §1
# [10] = test system: Saccharomyces cerevisiae BY4741 SeMeCo community; experiment: z-score of subpopulation abundance vs DMSO median, subpopulation auxotrophic for UM; higher = larger share of this subpopulation than in DMSO controls; conditions: 10 µM; 24 h; SM minimal medium; subpopulation (auxotrophy): UM
# Summary of the method: as §1
# [11] = test system: Saccharomyces cerevisiae BY4741 SeMeCo community; experiment: z-score of subpopulation abundance vs DMSO median, subpopulation auxotrophic for HL; higher = larger share of this subpopulation than in DMSO controls; conditions: 10 µM; 24 h; SM minimal medium; subpopulation (auxotrophy): HL
# Summary of the method: as §1
# [12] = test system: Saccharomyces cerevisiae BY4741 SeMeCo community; experiment: z-score of subpopulation abundance vs DMSO median, subpopulation auxotrophic for HLU; higher = larger share of this subpopulation than in DMSO controls; conditions: 10 µM; 24 h; SM minimal medium; subpopulation (auxotrophy): HLU
# Summary of the method: as §1
# [13] = test system: Saccharomyces cerevisiae BY4741 SeMeCo community; experiment: z-score of subpopulation abundance vs DMSO median, subpopulation auxotrophic for HLM; higher = larger share of this subpopulation than in DMSO controls; conditions: 10 µM; 24 h; SM minimal medium; subpopulation (auxotrophy): HLM
# Summary of the method: as §1
# [14] = test system: Saccharomyces cerevisiae BY4741 SeMeCo community; experiment: z-score of subpopulation abundance vs DMSO median, subpopulation auxotrophic for HUM; higher = larger share of this subpopulation than in DMSO controls; conditions: 10 µM; 24 h; SM minimal medium; subpopulation (auxotrophy): HUM
# Summary of the method: as §1
# [15] = test system: Saccharomyces cerevisiae BY4741 SeMeCo community; experiment: z-score of subpopulation abundance vs DMSO median, subpopulation auxotrophic for LUM; higher = larger share of this subpopulation than in DMSO controls; conditions: 10 µM; 24 h; SM minimal medium; subpopulation (auxotrophy): LUM
# Summary of the method: as §1
# [16] = test system: Saccharomyces cerevisiae BY4741 SeMeCo community; experiment: z-score of subpopulation abundance vs DMSO median, subpopulation auxotrophic for HLUM; higher = larger share of this subpopulation than in DMSO controls; conditions: 10 µM; 24 h; SM minimal medium; subpopulation (auxotrophy): HLUM
# Summary of the method: as §1
Compound,z-score of prototroph abundance [1],z-score of subpopulation abundance [2],z-score of subpopulation abundance [3],z-score of subpopulation abundance [4],z-score of subpopulation abundance [5],z-score of subpopulation abundance [6],z-score of subpopulation abundance [7],z-score of subpopulation abundance [8],z-score of subpopulation abundance [9],z-score of subpopulation abundance [10],z-score of subpopulation abundance [11],z-score of subpopulation abundance [12],z-score of subpopulation abundance [13],z-score of subpopulation abundance [14],z-score of subpopulation abundance [15],z-score of subpopulation abundance [16]
CCCCOc1cc(C(=O)NCCN(CC)CC)c2ccccc2n1 [Dibucaine HCl],0.15,-0.03,-0.47,0.46,-0.92,-0.21,0.03,-0.88,-0.13,0.1,-1.25,-0.62,-0.03,0.03,-0.54,-0.06
CO[C@@H]1[C@@H](OC(N)=O)[C@@H](O)[C@H](Oc2ccc3c(O)c(NC(=O)c4ccc(O)c(CC=C(C)C)c4)c(=O)oc3c2C)OC1(C)C [Novobiocin Sodium],,-0.26,-0.72,0.65,1.97,0.73,-0.47,1.59,2.61,0.58,1.28,1.49,0.81,2.57,1.43,0.56
CCC[C@@H]1C[C@@H](C(=O)N[C@@H]([C@H]2O[C@H](SC)[C@H](OP(=O)(O)O)[C@@H](O)[C@H]2O)[C@H](C)Cl)N(C)C1 [Clindamycin Phosphate],-0.33,0.65,-0.86,0.48,-0.77,0.78,0.11,0.11,-0.25,,-0.71,-0.85,-0.65,0.81,-0.05,-0.47
O=C(O)c1cn(-c2ccc(F)cc2)c2cc(N3CCNCC3)c(F)cc2c1=O [Sarafloxacin HCl],0.01,-0.64,-0.74,0.41,-0.42,-0.05,0.08,-0.52,0.4,0.84,-0.42,-0.35,-0.84,0.61,,-0.29
CCCCCNC(=N)N/N=C/c1c[nH]c2ccc(OC)cc12 [Tegaserod Maleate],-1.66,1.25,2.04,-1.24,0.7,0.84,1.85,1.48,,-0.55,2.5,1.26,1.63,0.89,,1.76
COc1ccc(C2CNC(=O)C2)cc1OC1CCCC1 (stereo unspecified) [Rolipram],0.66,0.33,-0.37,,-0.68,-0.29,0.28,-0.73,-0.85,-0.35,-0.38,-0.57,-1.22,-0.22,-0.59,-0.71
CCCc1nn(C)c2c(=O)[nH]c(-c3cc(S(=O)(=O)N4CCN(C)CC4)ccc3OCC)nc12 [Sildenafil Citrate],0.12,0.03,-0.61,0.43,-0.22,0.51,-0.26,0.01,-0.23,0.49,-0.89,0.14,-0.32,-0.06,-0.09,-0.32
